HT1080NT lethal: kills 2HG-producing HT-1080-NT fibrosarcoma cells; AID 686970; Potency, µM (top dose mostly 46.1 µM), for inactives: top-dose activity, negative = less viability, most hits filed as cytotoxic; actives 1.6% (n = 360,000); HT-1080-NT fibrosarcoma viability, CellTiter-Glo ATP luminescence, 48 h;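 also: NT is the 2HG producing partner of a matched IDH1 knockdown line; potency is read from the fitted curve at half-maximal effect; 0% = DMSO-treated cells and -100% = media-only wells without cells; nearly all actives have a fitted effect of over 55% in size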
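Fibrosarcoma NT cells, 750 per well in 5% FBS RPMI, were exposed to compound for 48 hours. Viability: CellTiter-Glo luminescence.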
DT40 TDP1 CPT: growth inhibition of DT40 Tdp1-/-;hTDP1 cells with camptothecin (screen for TDP1 inhibitors); actives 12% (n = 420,000); chicken DT40 Tdp1-/-;hTDP1 cells + 20 nM CPT, ATP luminescence, 48 h; AID 686979; Potency, µM (series often up to 46.2 µM), without a hit: top-dose activity change, negative = growth inhibition, actives largely listed as inhibitors; also: potency is read from the fitted curve at half-maximal effect; nearly all actives have a fitted effect of over 55% in size
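Chicken DT40 Tdp1-/- cells complemented with human TDP1, 400 cells/well, exposed to compounds plus 20 nM camptothecin for at least 48 h at 37 C; viability read as ATP content by CellTiter-Glo luminescence.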
IL1B secr inh: inflammasome signaling inhibition, IL-1 beta readout; actives 4.7% (n = 360,000); activity change, % at 57.5 µM; THP-1 LPS/ATP IL-1B secretion, AlphaLISA, 16 h; hits give low values; in the data active = activity change below about -50%; inconclusive = mostly about -30% to -49%
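Secreted IL-1B measured by AlphaLISA bead assay after 16 h compound exposure of THP-1 cells; compounds (final up to 57.5 uM) added 1 h before LPS (250 ng/mL) and ATP (1.25 mM) stimulation; lower signal means less secretion.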
DT40 TDP1 no CPT: qHTS for Inhibitors of human tyrosyl-DNA phosphodiesterase 1 (TDP1): qHTS in cells in absence of CPT | DT40 Tdp1-/- hTDP1 cells, no CPT, ATP luminescence, 48 h | Potency, µM (highest dose often 46.2 µM), without a hit: at the top dose activity change, negative = growth inhibition, most hits filed as inhibitors | actives 15% (n = 420,000) | AID 686978, 2013; also: potency is read from the fitted curve at half-maximal effect; nearly all actives have a fitted effect of over 55% in size
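DT40 Tdp1-/-;hTDP1 cells, no CPT (DMSO vehicle only), 400 cells/well; compounds pin-transferred; ≥48 hr, 37 °C; CellTiter-Glo 30 min RT dark, luminescence read.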
HT1080 IDH1KD tx: toxicity to HT-1080 IDH1 knockdown cells (counter line) | Potency, µM (highest dose often 46.1 µM), for inactives: at the highest dose activity, negative = toxicity, most hits filed as cytotoxic | HT-1080 IDH1 knockdown viability, ATP luminescence, 48 h | actives 2% (n = 360,000) | AID 686971;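 also: potency is read from the fitted curve at half-maximal effect; 0% = DMSO wells and -100% = cell-free medium wells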
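Cytotoxicity counter-line: IDH1KD HT-1080, 48 h, CellTiter-Glo. Curves classed by r2, magnitude and activity.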
Starred values were filed as active, the others as inactive; ? = inconclusive; nt = no result shown; [ ] = another dose, or the depositor's remark. In the library only some 19% were active in any assay of this set; here they are far more common. Unless noted, calls follow the shape of the dose curve; as a rule, active = well fitted curve in the direction sought with a large enough effect; inconclusive = small, poorly fitted or top-dose-only effect, or another doubt; inactive = no such curve, though single readings can be large; an effect the other way counts as inactive or inconclusive. Unless noted, % is scaled to controls: 0 for no effect and ±100 for the full control effect.

SMILES	HT1080NT lethal	DT40 TDP1 CPT	IL1B secr inh	DT40 TDP1 no CPT	HT1080 IDH1KD tx
O=C1CC(N2CCN(C3CCc4ccccc4C3)CC2)C(=O)N1c1ccccc1 (configuration not stated)	-3%	-24%	28	-1%	0%
O=C(NCCN1CCOCC1)c1ccc2c(c1)N(Cc1c(F)cccc1Cl)C(=O)c1ccccc1S2	-18%	?	0	?	-2%
CCOc1ccc(S(=O)(=O)N(CC(=O)Nc2cccnc2)c2ccccc2)cc1	nt	?	nt	16µM*	nt
COc1cccc(CNC(=O)Cn2c(=O)nc(-c3ccccc3F)c3cc(Cl)ccc32)c1	nt	-18%	nt	-13%	nt
COc1ccc(C)cc1S(=O)(=O)N1CCN(C(=O)c2ncoc2-c2cccc(F)c2)CC1	-9%	-12%	0	-24%	-2%
Cn1nc(C(=O)NNC(=O)COc2ccccc2)c2ccccc2c1=O	0%	?	21	-14%	10%
Cc1nc2cccnc2n1-c1cccc(C(=O)NCCN(C)C)c1	nt	-5%	nt	-3%	nt
CCN(CC)c1ccc(/C=N/N=C(N)N)c(O)c1	1µM*	0.65µM*	0	0.65µM*	1.6µM*
Cc1cc(C)nc(Nc2n[nH]c(COc3ccc4ccccc4c3)n2)n1	0%	-11%	19	-19%	2%
Cc1cc(C)c(Cn2c(=O)n(CCCC(=O)NCc3ccco3)c(=O)c3ccccc32)c(C)c1	13%	?	0	18µM*	11%
C[n+]1ccc(C(c2c[nH]c3ccccc23)c2cc[n+](C)c3ccccc23)c2ccccc21	nt	0.56µM*	nt	0.56µM*	nt
CCc1cccc(NC(=O)CN(C)S(=O)(=O)c2cccc3cccnc23)c1	8%	16µM*	-23	16µM*	-1%
COc1nc(NCCN2CCOCC2)nc(Nc2ccccc2)n1	9%	27%	8	8%	5%
Cn1c(C(=O)N2CCCC(C(=O)NCCCc3ccccc3)C2)cc2sccc21 (configuration not stated)	-22%	18µM*	-10	10µM*	-17%
COc1ccc(CCn2c(=O)c3cccnc3n(CC(=O)Nc3ccc(C)c(F)c3)c2=O)cc1OC	nt	4.1µM*	nt	21µM*	nt
Cc1c(Cl)cccc1NC(=O)CSc1nccn1C	22%	-8%	-16	19%	9%
Cc1c(-c2ccccc2)sc(N)c1C(=O)N1CCOCC1	-3%	-30%	-16	?	8%
CC(=O)c1sc(C(C)(C)C)cc1NC(=O)/C=C/C(=O)O	-6%	-27%	-96*	?	-8%
Cc1sc(NC(=O)C2c3ccccc3Oc3ccccc32)c(C(=O)OC(C)C)c1C	nt	18µM*	nt	?	nt
Cc1nc2ncccn2c1-c1csc(Nc2ccccc2)n1	0%	16µM*	-1	18µM*	-10%
CN1CCN(/C=N/c2c(C#N)cnn2C)CC1	9%	-1%	-6	-7%	14%
NC(=O)N1CCC2(CC1)NC(=O)N(c1ccccc1)N2	10µM*	28%	15	-3%	6.5µM*
COc1cccc(-c2ccc(NC(=O)C3CCCN(Cc4ccco4)C3)cc2)c1 (configuration not stated)	-3%	?	-80*	16µM*	5%
CCC(=O)N1CCc2cc(S(=O)(=O)NCCC(=O)Nc3ccc(OC)c(OC)c3)ccc21	nt	-19%	nt	-5%	nt
Cc1[nH]c2c([N+](=O)[O-])cccc2c1C	-12%	6%	30	3%	-9%
O=c1c2ccccc2nc2n1CCCCN2	4%	-4%	-2	-16%	0%

Source: PubChem
